Assay outcomes: PubChem, National Center for Advancing Translational Sciences (NCATS)
AMA1 RON2 block – inhibitors of Plasmodium falciparum AMA1-RON2 interaction | Potency, µM (top dose mostly 58.2 µM), for inactives: at the highest dose activity change, negative = inhibition, hits mostly inhibitors | 360,000 compounds, 0.2% hits | AlphaScreen AMA1-biotinylated RON2 peptide binding;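 note: 0% = vehicle wells and -100% = peptide control; nearly all actives have a fitted effect of over 45% in size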
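AMA1 (3D7) with his tag at 25 nM final met compounds first, then biotinylated RON2 peptide at 25 nM; detection used donor plus acceptor beads, 10 µg/mL apiece, read by AlphaScreen after 30 min at room temperature.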
Pf growth 96h – inhibits malaria parasite growth, 96 h. AID 504834. 320,000 compounds, 6.9% hits. Potency, µM (top dose mostly 28.7 µM), without a hit: top-dose activity change, negative = inhibition, most hits filed as inhibitors. P. falciparum luciferase reporter growth, 96 h
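Parasite growth measured via integrated firefly luciferase reporter in P. falciparum. Infected erythrocytes at 2% hematocrit, 0.05% parasitemia final were treated 96 hours at 37 C under 5% CO2, and luminescence was read.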
VACV Venus inh – vaccinia inhibition (Venus reporter). Vaccinia virus Venus reporter expression, fluorescence. Potency, µM (titrated, usually from 36.5 µM), without a hit: top-dose activity change, negative = inhibition, most hits filed as inhibitors. 330,000 compounds, 0.46% hits; calls by dose curve; tested in A549 cells; note: nearly all actives have a fitted effect of over 30% in size
Pf growth 48h – inhibits P. falciparum growth in the first generation, 48 h | P. falciparum luciferase growth in erythrocytes, 48 h | Potency, µM (series often up to 28.7 µM), for the others: at the top dose activity change, negative = inhibition, usual class: inhibitors | 310,000 compounds, 5.9% hits | AID 504832
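Firefly luciferase activity from engineered P. falciparum reports growth; inhibitors lower the luminescent signal. Cultures contained 2% hematocrit erythrocytes at 0.1% final parasitemia.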
Vaccinia mCherry – inhibitors of vaccinia virus infection (mCherry reporter signal); Vaccinia virus mCherry reporter infection, fluorescence; Potency, µM (series often up to 36.5 µM), inactives show at the highest dose activity change, negative = inhibition, usual class: inhibitors; 310,000 compounds, 0.63% hits; calls by dose curve; tested in A549 cells; note: nearly all actives have a fitted effect of over 35% in size
The depositor's hits bear a star; i = inactive; ? = inconclusive; . = not tested or not shown; [ ] = remark or other dose. Only some compounds are listed: those with a hit (about 8.7% of all), similar ones and a draw of the others. Unless noted, calls come from the whole dose curve; as a rule, active = well fitted curve in the direction sought with a large enough effect; inconclusive = small, poorly fitted or top-dose-only effect, or another doubt; inactive = no such curve, though single readings can be large; an effect the other way counts as inactive or inconclusive. Unless noted, % is set by controls: 0 for no effect and ±100 for the full control effect; potency is the fitted concentration of half-maximal effect.

SMILES	AMA1 RON2 block	Pf growth 96h	VACV Venus inh	Pf growth 48h	Vaccinia mCherry
CN1CCN(C(=S)NC(=O)c2ccccc2Br)CC1	-3.6%	1.85µM*	.	-8.1%	.
Cc1ccc(NC(=O)Cc2ccc(Cl)cc2)cc1S(=O)(=O)N1CCCCCC1	13.1%	?	.	13.1µM*	.
CCCCN1CNC(=S)N(Cc2ccccc2)C1	-9.1%	9.28µM*	-18.6%	9.2%	-2.5%
CCOc1ccc(OCCC(=O)Nc2cccc(S(=O)(=O)N3CCCC3)c2)cc1	-5.1%	14.7µM*	-20.0%	?	?
COc1ccc(NC(=O)C(NC(=O)/C=C\c2ccc3c(c2)OCO3)c2ccc(C)cc2)cc1 (stereo not given)	.	.	-13.5%	.	-4.9%
O=C(C1CCCN(S(=O)(=O)c2cccc3nsnc23)C1)N1CCN(c2ccccc2Cl)CC1 (stereo not given)	.	.	-15.9%	.	-27.9%
O=C(NCCc1nc2ccccc2n1CCOc1ccc2ccccc2c1)C1CCCCC1	.	.	-12.8%	.	-25.6%
Cc1ccc(C(=O)Nc2nc(-c3ccccn3)cs2)o1	-42.7%	2.33µM*	.	4.15µM*	.
CCN1CCc2nc(NC(=O)C(c3ccccc3)c3ccccc3)sc2C1	0.0%	8.28µM*	-19.1%	.	.
COc1ccc(NC(=O)C(CCCCNC(=O)OC(C)(C)C)NC(=O)OCc2ccccc2)cc1 (stereo not given)	16.8%[2.32 µM]	0.586µM*	-10.7%	?	-6.5%
COC(=O)CNC(=O)c1cc(OC)cc(OC)c1	13.1%	0.0%	-2.5%	7.9%	-17.0%
COc1ccc(CCNC(C)=O)cc1	11.9%	16.4%	1.9%	.	.
COc1ccc(CNC(=O)C2(CC3CC(c4ccccc4)=NO3)CCN(C(=O)CCCCCBr)CC2)cc1 (stereo not given)	-11.4%	.	-27.1%	.	i
O=C(NCc1ccccc1C(F)(F)F)C12CN(Cc3ccccc3)CC1C(c1ccc([N+](=O)[O-])cc1)=NO2 (stereo not given)	-14.0%	?	2.1%	3.29µM*	-11.2%
O=C1CC(c2ccc(O)cc2)Oc2cc(O)cc(O)c21 (stereo not given)	4.4%	25.5%	-20.4%	33.5%	-12.4%
COc1ccc(OC)c(-c2cc(C(=O)NCc3cccs3)no2)c1	26.9%	?	-17.1%	?	-27.0%
Cn1c(SCC(=O)Nc2ccc(C(N)=O)cc2)nc2c(c1=O)SCC2	-2.7%	-1.6%	-1.0%	4.7%	-11.9%
Cc1ccc2c(cnn2C(=O)CCC(=O)NCc2cccc(Cl)c2)c1	4.8%	40.0%	-14.9%	5.5%	-3.1%
COc1cc(=O)n2c(c1C(=O)N(C)Cc1nonc1C)CCN(Cc1ccccc1F)CC2	.	.	1.0%	.	-2.3%
C=C(NC(=O)C(=C)NC(=O)c1csc(C2=NC3c4csc(n4)C4NC(=O)c5csc(n5)C([C@@](C)(O)C(C)O)NC(=O)C5CSC(=N5)/C(=C\C)NC(=O)C(C(C)O)NC(=O)c5csc(n5)[C@]3(CC2)NC(=O)C(C)NC(=O)C(=C)NC(=O)C(C)NC(=O)C(C(C)CC)NC2C=Cc3c(C(C)O)cc(nc3C2O)C(=O)OC4C)n1)C(N)=O (stereo not given in full)	.	0.738µM*	.	0.828µM*	.
C[C@H](NC(=O)c1nc[nH]c1C(=O)NCc1ccc(CNC(=O)OC(C)(C)C)cc1)C(=O)OC(C)(C)C	164.5%	1.31µM*	-29.5%	?	i
Cn1c(C(=O)N2CCC(C(=O)NCCc3ccccc3)CC2)cc2sccc21	.	.	-13.8%	.	-1.9%
CCN1C/C(=C/c2cccc([N+](=O)[O-])c2)C(=O)/C(=C/c2cccc([N+](=O)[O-])c2)C1	-25.4%	2.33µM*	-29.1%	1.65µM*	-13.4%
CCOc1ccc(CN(C)C(=O)c2cc(S(=O)(=O)N3CCCC3)ccc2C)cc1	-3.5%	?	.	11.7µM*	.
CC1=NN(C(=O)CSCc2ccccc2)C(O)(c2ccc(Cl)cc2)C1 (stereo not given)	65.8%	11.7µM*	.	-27.8%	.
SMILES	AMA1 RON2 block	Pf growth 96h	VACV Venus inh	Pf growth 48h	Vaccinia mCherry
COc1ccc(C)cc1NC(=O)N1CCN(c2cc(-c3noc(C)n3)ccc2C)CC1	.	.	-14.2%	.	-13.5%
CN(Cc1ccccc1)S(=O)(=O)c1ccc2[nH]cc(C(=O)NCC3CCCO3)c(=O)c2c1 (stereo not given)	21.2%	0.928µM*	?	73.2%	-25.8%
Cc1ccc(C(=O)Nc2ccc(N3CCN(S(C)(=O)=O)CC3)cc2)cc1C	-10.0%	?	-4.7%	38.6%	-6.6%
CC(C)(C)c1ccc(C(=O)Nc2ccc(CC(=O)O)cc2)o1	11.9%	2.33µM*	-6.0%	.	i
COC(=O)c1ccc(OCC2c3cc(OC)c(OC)cc3CCN2C(=O)c2ccccc2F)cc1 (stereo not given)	.	.	-12.0%	.	-12.6%
COc1ccc(NS(=O)(=O)c2cc(NC(=O)c3cnc(C)cn3)ccc2N2CCCCC2)cc1	-7.2%	?	-19.3%	11.7µM*	-6.3%
CCCN(CCC)C(=O)Cc1coc2ccc3ccccc3c12	6.9%	.	-11.9%	11.7µM*	-27.1%
Fc1ccc(/C=N/N2CCN(Cc3ccccc3)CC2)cc1	?	9.28µM*	-14.4%	19.1%	-4.1%
NC(=S)N/N=C/C=C/c1ccccc1	23.3%[2.32 µM]	?	0.794µM*	?	1µM*
Cc1ccc(NC(=O)CCN2C(=O)c3ccccc3Sc3ncccc32)c(Cl)c1	.	.	-16.3%	.	-22.0%
CC(C)CC(=O)NC(=S)Nc1nc(-c2cccc3ccccc23)cs1	-28.0%	13.1µM*	-27.0%	-5.7%	-10.0%
Cc1c(NC(=O)c2ccc(OC(C)C)cc2)cccc1-c1nc2ncccc2o1	.	.	-14.3%	.	-20.1%
COc1ccc(NC(=O)Cc2ccccc2F)cc1S(=O)(=O)N1CCCCC1	-8.8%	?	.	?	.
Oc1c(C(Nc2ccccn2)c2ccccc2F)ccc2cccnc12 (stereo not given)	.	.	-2.3%[7.34 µM]	.	-5.5%[7.34 µM]
Cc1ccc(-n2c(=O)c3c(cnn3C)n(Cc3ccccc3F)c2=O)cc1	.	.	-1.6%	.	-3.8%
CCCCCCSc1cccc(-c2nc3ccc(C)cn3c2NCc2ccccc2)c1	7.9%	11.7µM*	-3.0%	?	i
O=C(NC1CCCCC1)C1Cc2ccccc2CN1S(=O)(=O)c1ccc(F)cc1 (stereo not given)	5.1%	13.1µM*	-0.2%	?	-14.9%
O=C(C1=C[C@@H](c2ccc(C(F)(F)F)cc2)C[C@@H](OCCCCO)O1)N1CCN(Cc2ccc3c(c2)OCO3)CC1	-3.6%	9.28µM*	-29.0%	?	-0.4%
COc1ccccc1NC(=O)N(Cc1ccc2c(c1)OCO2)Cc1nc2ccccc2c(=O)[nH]1	2.1%	?	51.5%	?	48.3%
Cc1ccccc1NC(=S)N1CCC(NC(=O)c2ccco2)CC1	-3.8%	3.29µM*	.	9.0%	.
Cc1cc(C)c(S(=O)(=O)NCC(c2cccs2)S(=O)(=O)c2ccccc2)c(C)c1 (stereo not given)	.	.	-14.2%	.	-23.3%
N#C/C(=C/c1ccc(N2CCOCC2)o1)c1nc2ccccc2[nH]1	5.2%	8.4%	i	100.8%	.
COc1ccc(-c2cc(C(F)(F)F)n3nc(C(=O)OC(C)C)cc3n2)cc1	.	.	-13.2%	.	-15.6%
CCC(C)(C)n1nnnc1C(C(C)C)N(CCCO)Cc1cc2cc(C)ccc2[nH]c1=O (stereo not given)	1.6%	13.1µM*	?	?	.
